Reference: PubChem BioAssay
Calls of active or inactive are those of the source.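 How the source made its calls, unless noted: active means fluorescence slope higher than the sample average by over 3 SD (cut at about -0.22 in these data, passing the limit was not always enough); inactive means the rest.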

Legend:
[1] = inhibitors of TNFa-induced NFkB p65 translocation, primary screen, imaging, HUVEC, MLSMR starter and 10KST1 sets (AID 438;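 active means inhibition above 20% together with a positive visual image hit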;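 further: compound added about 3h40 before a 20 min TNFalpha stimulation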;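 on inhibition: signal is the nuclear over cytoplasmic p65 intensity ratio per well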); settings: HUVEC TNFa-induced p65 nuclear translocation; cell count: measured here: nuclei count (cytotoxicity indicator), at 2.08 µM; inhibition: at 2 µM, stronger effect = higher value, 0% TNFa-plus-vehicle, 100% no-TNFa wells
[2] = inhibitors of mutant huntingtin aggregation, primary screen, imaging, exon1htt(103Q)mCFP cells, high-content imaging (AID 483;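 active means visual image review flags a hit and inhibition of aggregation exceeds 20%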;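 further: compound exposure lasted 3 days before fixation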;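 on nuclei count: percent of the per-plate median nuclei count of sample wells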); settings: exon1htt(103Q)mCFP cell line, aggregate imaging, at 2 µM; inhibition of aggregation: stronger effect = higher value; nuclei count: measured here: cell count, toxicity
[3] = inhibitors of E-selectin induction by TNFa, primary screen, imaging, HUVEC, immunofluorescence, MLSMR starter and 10KST1 sets (AID 487;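 active means visually confirmed hit in the image check and inhibition above 20%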;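 on inhibition: signal is fraction of cell area covered by stained E-selectin grains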;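 on nuclei count: 100% = median nuclei count of all wells on the same plate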); settings: HUVEC TNFalpha-induced E-selectin immunofluorescence imaging, at 2 µM; inhibition: stronger effect = higher value; nuclei count: measured here: cell number, toxicity
[4] = biological target: Voltage-gated potassium channel subunit beta-2 (Rattus norvegicus) (UniProt P62483); assay: KvBeta enzyme negative modulators, primary screen, biochemical, NADPH fluorescence (AID 622); settings: recombinant KvBeta, 4-cyanobenzaldehyde reduction, at 10 µM, stronger effect = higher value;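 further: slope of raw intensity against log time taken from 70 to 1610 s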
Sequence of Voltage-gated potassium channel subunit beta-2 (Rattus norvegicus) (P62483 whole entry, looked up): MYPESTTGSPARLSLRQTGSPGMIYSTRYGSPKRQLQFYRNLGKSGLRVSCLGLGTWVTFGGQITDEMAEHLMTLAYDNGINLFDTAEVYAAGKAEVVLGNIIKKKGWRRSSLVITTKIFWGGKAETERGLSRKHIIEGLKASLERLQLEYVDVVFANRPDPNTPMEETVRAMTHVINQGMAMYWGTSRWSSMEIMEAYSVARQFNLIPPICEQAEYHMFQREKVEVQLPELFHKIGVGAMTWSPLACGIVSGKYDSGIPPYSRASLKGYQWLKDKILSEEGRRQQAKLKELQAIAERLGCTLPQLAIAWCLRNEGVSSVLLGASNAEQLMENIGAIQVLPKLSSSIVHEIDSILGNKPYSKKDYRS

[5] = biological target: Voltage-gated potassium channel subunit beta-2 (Rattus norvegicus) (UniProt P62483); assay: KvBeta positive modulators, primary screen, biochemical, NADPH fluorescence (AID 623;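 active means NADPH fluorescence slope more negative than the mean of all samples by about 3 SD, 99.7% confidence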;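 further: fluorescence intensity change per second fitted from 20 to 320 s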); settings: Recombinant KvBeta, NADPH fluorescence decrease slope, 10 min; at 10 µM; stronger effect = lower value
[6] = biological target: Alpha-2C adrenergic receptor (Homo sapiens) (UniProt P18825); assay: modulators of alpha2C/GIRK thallium flux, primary screen, cell-based, HEK293 alpha2C/GIRK1/2 (AID 624;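 active means fluorescence slope after compound addition differing from the mean of all screened samples at 99.7% confidence, in either direction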;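 further: slope of fluorescence ratio to pre-addition baseline per second over 15 to 24 s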); settings: thallium flux BTC fluorescence, at 10 µM, actives lie on both sides
Sequence of Alpha-2C adrenergic receptor (Homo sapiens) (P18825 whole entry, looked up): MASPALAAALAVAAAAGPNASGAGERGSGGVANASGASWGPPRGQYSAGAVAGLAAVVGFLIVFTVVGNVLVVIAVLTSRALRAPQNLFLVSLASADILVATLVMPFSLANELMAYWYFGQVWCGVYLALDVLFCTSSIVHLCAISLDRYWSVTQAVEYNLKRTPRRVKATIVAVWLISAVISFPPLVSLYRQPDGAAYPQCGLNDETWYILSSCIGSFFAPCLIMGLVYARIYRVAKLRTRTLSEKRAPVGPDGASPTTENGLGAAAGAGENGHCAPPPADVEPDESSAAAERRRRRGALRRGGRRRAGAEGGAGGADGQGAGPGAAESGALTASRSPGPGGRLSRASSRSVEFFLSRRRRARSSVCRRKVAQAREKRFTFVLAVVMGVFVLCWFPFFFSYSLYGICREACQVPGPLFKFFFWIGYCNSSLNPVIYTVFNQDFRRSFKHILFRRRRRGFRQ

[7] = inhibitors of Sendai virus-induced IRF3 signaling, primary screen, TLR/RLR signaling modifier project, cell-based, Sendai virus stimulus, luciferase, 10K MLSCN set (AID 602276;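 active means inhibition at or above 50% at 10 µM; inactive means inhibition below 50%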;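 further: firefly luciferase from ISG56 promoter only with Renilla not read in this screen; 0% = Sendai virus plus DMSO and 100% = medium plus DMSO without virus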); settings: HEK293 RL24 IRF3 luciferase reporter, at 10 µM, stronger effect = higher value
[8] = inhibitors of poly I:C-induced TLR3 signaling, primary screen, cell-based, poly I:C stimulus, luciferase, 10K MLSCN set (AID 602277;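 active means inhibition of the reporter signal at or above 50%; inactive means inhibition below 50%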); settings: HEK293-TLR3 RL24 IRF3 luciferase reporter, at 10 µM, stronger effect = higher value

Row | SMILES | cell count [1] | inhibition [1] | inhibition of aggregation [2] | nuclei count [2] [%] | inhibition [3] | nuclei count [3] [%] | fluorescence slope [4] | NADPH fluorescence slope [5] | slope [6] | inhibition [7] | inhibition [8]
1 | COC(=O)CCC(=O)Nc1ccc(S(=O)(=O)N2CCCCCC2)cc1 | 743 | 16.7% (inactive) | -20.5% (inactive) | 97.4 | 34.8% (inactive) | 116 | -0.496 (inactive) | -5.3e-05 (inactive) | 0.00616 (inactive) | 8.32% (inactive) | 24.1% (inactive)
2 | CN(C)CCCNC(=O)c1ccc(CN(c2ccccc2)S(C)(=O)=O)cc1 | 641 | 1% (inactive) | -1.7% (inactive) | 101 | 25.8% (inactive) | 84.7 | -0.43 (inactive) | -0.000115 (inactive) | 0.00575 (inactive) | 8.82% (inactive) | 24.2% (inactive)
3 | CC(C)=CCCC(C)N(C=O)C(C)CCC=C(C)C (centres undefined) | 470 | 8.1% (inactive) | 4.3% (inactive) | 98.2 | -144% (inactive) | 126 | -0.598 (inactive) | -1.6e-06 (inactive) | 0.00568 (inactive) | 10.3% (inactive) | -8.14% (inactive)
4 | O=C(NCCCN1CCCC1=O)c1ccc2c(c1)NC(=O)C(N1CCOCC1)S2 (centres undefined) | 431 | 7.4% (inactive) | -20.6% (inactive) | 114 | -21.8% (inactive) | 116 | -0.615 (inactive) | -3.9e-05 (inactive) | 0.00374 (inactive) | 6.23% (inactive) | 15% (inactive)
5 | Cc1nn(C)c(C)c1CNC(=O)c1cc2n(n1)C(C(F)(F)F)CC(c1cccs1)N2 (centres undefined) | 565 | 1.9% (inactive) | -16.5% (inactive) | 95.1 | -65% (inactive) | 115 | -0.583 (inactive) | -6.9e-05 (inactive) | 0.00578 (inactive) | -2.09% (inactive) | -24.4% (inactive)
6 | COc1cccc(-c2nnc(NC(=O)c3ccccc3Br)o2)c1 | 718 | -6.9% (inactive) | -5.7% (inactive) | 110 | -17.4% (inactive) | 117 | -0.421 (inactive) | -3.3e-05 (inactive) | 0.00691 (inactive) | 4.13% (inactive) | 17.2% (inactive)
7 | COc1ccc(N2CCN(CCCNC(=O)C3CCCN(S(=O)(=O)c4cnc[nH]4)C3)CC2)cc1 (centres undefined) | 604 | 33.9% (active) | -29.9% (inactive) | 89.3 | -87.7% (inactive) | 122 | -0.537 (inactive) | -5.9e-06 (inactive) | 0.0058 (inactive) | -10.4% (inactive) | 17.4% (inactive)
8 | CCOC(=O)c1cn(CC)c2cc(N3CCOCC3)c(F)cc2c1=O | 249 | -5.5% (inactive) | 4.6% (inactive) | 72.9 | -45.9% (inactive) | 114 | -0.592 (inactive) | -1e-05 (inactive) | 0.00553 (inactive) | 3.57% (inactive) | 10.9% (inactive)
9 | CCOC(=O)C1CN(S(=O)(=O)c2ccc(C)cc2)CCN1S(=O)(=O)c1ccc(C)cc1 (centres undefined) | 339 | 3.3% (inactive) | -36.8% (inactive) | 117 | -114% (inactive) | 122 | -0.591 (inactive) | 3.6e-05 (inactive) | 0.00631 (inactive) | 8.55% (inactive) | 11% (inactive)
